The values below come from the supplement of paper PMC10849652.

Of roughly 7,900 targets only a part is listed; those with a hit were picked by preference. About 0.6% of all pairs of compound and target were hits. Unmarked numbers belong to inactive results.

UniProt Q8N3D4, sequence (Q8N3D4 whole entry, looked up): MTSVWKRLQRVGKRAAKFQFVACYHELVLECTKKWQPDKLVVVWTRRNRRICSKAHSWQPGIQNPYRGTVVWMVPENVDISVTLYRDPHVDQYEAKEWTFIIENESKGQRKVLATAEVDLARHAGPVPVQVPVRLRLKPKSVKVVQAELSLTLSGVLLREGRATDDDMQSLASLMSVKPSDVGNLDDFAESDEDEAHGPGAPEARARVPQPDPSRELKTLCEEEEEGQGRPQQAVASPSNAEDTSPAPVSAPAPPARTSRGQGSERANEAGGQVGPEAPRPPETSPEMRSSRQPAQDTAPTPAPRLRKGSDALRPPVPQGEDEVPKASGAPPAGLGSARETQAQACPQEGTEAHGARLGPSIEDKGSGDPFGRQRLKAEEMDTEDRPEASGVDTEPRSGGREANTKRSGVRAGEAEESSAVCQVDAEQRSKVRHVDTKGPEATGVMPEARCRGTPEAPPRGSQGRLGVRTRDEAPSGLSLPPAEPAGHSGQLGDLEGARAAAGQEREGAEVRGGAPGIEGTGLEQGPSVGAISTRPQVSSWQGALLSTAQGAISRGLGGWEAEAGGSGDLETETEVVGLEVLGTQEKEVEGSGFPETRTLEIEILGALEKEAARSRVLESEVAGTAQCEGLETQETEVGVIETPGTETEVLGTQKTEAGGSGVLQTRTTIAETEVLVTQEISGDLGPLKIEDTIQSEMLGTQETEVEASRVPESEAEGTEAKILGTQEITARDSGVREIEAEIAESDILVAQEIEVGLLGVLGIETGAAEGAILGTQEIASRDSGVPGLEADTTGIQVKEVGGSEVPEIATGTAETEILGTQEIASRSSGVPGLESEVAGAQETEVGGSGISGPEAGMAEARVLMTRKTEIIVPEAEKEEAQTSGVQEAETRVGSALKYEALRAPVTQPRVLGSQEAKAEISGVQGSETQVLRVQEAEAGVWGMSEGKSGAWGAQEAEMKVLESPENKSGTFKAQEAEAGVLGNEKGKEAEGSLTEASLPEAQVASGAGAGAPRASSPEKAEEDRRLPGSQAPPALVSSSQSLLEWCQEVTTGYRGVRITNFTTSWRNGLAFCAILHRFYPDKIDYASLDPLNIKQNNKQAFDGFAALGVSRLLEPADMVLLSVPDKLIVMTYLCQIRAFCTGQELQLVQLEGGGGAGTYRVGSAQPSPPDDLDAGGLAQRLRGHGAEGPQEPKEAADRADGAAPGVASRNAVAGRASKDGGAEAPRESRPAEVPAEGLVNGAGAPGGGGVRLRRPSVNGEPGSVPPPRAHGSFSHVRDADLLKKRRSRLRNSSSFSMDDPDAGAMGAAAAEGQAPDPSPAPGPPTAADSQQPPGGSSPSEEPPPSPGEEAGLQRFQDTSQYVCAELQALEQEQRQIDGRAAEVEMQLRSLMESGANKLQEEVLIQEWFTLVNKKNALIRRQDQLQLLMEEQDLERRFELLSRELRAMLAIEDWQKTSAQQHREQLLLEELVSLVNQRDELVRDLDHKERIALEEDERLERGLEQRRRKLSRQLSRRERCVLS
UniProt Q9NXW2, sequence (Q9NXW2 whole entry, looked up): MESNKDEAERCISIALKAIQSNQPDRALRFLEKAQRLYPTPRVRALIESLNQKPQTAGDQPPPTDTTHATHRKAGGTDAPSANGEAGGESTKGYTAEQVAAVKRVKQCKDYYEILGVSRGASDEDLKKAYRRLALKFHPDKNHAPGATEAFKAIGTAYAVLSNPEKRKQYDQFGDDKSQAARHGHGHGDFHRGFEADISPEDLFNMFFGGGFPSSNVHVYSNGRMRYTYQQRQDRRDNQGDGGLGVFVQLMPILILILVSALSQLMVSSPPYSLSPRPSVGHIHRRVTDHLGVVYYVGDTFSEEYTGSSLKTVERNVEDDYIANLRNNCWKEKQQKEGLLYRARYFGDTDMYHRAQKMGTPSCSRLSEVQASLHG
UniProt Q14118, sequence (Q14118 whole entry, looked up): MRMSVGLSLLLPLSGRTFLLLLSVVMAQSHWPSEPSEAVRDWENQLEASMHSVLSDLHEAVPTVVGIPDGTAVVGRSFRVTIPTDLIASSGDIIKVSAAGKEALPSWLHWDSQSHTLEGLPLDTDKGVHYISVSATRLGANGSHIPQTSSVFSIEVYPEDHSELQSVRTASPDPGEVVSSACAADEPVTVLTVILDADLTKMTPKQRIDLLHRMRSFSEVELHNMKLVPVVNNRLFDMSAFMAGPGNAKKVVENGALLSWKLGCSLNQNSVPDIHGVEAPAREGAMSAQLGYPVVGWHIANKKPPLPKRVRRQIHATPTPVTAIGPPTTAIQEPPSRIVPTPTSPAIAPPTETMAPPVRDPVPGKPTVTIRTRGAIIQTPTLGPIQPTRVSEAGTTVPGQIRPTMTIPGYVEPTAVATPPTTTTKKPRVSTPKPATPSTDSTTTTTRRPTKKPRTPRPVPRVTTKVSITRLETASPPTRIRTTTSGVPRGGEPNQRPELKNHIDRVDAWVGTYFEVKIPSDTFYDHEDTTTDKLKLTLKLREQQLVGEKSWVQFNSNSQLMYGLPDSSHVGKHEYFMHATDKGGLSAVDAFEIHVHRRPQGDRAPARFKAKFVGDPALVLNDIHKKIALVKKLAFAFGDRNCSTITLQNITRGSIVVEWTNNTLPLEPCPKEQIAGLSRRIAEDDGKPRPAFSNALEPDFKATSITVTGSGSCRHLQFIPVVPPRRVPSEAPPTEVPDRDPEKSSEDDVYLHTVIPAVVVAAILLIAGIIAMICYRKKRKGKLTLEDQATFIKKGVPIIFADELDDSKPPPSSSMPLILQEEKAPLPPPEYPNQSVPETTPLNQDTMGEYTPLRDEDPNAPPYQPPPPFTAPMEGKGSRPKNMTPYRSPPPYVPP
UniProt Q16531, sequence (Q16531 whole entry, looked up): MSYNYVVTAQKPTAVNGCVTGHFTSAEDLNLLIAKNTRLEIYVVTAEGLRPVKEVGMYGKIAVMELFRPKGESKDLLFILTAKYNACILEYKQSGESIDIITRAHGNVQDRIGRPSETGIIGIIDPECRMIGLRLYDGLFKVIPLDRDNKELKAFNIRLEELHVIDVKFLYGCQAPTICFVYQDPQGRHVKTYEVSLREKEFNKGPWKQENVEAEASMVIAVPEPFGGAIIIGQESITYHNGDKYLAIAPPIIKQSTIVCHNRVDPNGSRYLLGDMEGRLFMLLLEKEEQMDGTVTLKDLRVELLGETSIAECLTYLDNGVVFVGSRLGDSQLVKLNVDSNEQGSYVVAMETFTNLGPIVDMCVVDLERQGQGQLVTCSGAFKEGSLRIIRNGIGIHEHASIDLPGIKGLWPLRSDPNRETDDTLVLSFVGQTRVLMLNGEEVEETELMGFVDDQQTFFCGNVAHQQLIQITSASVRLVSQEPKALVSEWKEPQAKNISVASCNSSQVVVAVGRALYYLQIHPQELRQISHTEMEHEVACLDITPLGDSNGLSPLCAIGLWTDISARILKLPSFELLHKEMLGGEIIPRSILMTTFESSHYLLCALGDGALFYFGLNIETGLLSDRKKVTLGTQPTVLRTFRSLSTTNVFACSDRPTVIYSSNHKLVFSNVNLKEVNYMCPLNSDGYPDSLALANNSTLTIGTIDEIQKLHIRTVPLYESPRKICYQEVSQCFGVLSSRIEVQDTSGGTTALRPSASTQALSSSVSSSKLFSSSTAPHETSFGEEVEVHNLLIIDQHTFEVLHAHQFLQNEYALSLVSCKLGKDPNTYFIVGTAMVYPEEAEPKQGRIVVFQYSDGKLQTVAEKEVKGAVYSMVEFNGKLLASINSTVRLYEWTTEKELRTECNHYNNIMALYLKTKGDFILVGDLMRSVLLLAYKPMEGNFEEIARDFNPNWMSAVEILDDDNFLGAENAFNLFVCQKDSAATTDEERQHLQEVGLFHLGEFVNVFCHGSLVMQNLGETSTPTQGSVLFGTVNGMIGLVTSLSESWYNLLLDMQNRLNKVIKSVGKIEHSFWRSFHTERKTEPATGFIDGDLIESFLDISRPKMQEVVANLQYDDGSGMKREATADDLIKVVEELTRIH
UniProt Q9UBM7, sequence (Q9UBM7 whole entry, looked up): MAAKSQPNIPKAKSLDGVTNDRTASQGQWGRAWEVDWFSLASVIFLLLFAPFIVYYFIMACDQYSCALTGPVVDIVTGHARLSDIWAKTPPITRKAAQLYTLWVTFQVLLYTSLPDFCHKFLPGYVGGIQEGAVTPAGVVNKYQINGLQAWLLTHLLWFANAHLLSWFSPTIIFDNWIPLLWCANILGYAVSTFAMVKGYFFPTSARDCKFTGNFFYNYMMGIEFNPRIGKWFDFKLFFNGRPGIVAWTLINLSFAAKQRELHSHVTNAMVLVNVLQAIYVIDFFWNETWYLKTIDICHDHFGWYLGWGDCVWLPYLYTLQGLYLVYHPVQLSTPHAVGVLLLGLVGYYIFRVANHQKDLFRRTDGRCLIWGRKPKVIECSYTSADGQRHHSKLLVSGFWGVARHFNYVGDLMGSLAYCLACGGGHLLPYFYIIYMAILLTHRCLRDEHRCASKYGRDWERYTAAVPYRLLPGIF
UniProt Q9UK59, sequence (Q9UK59 whole entry, looked up): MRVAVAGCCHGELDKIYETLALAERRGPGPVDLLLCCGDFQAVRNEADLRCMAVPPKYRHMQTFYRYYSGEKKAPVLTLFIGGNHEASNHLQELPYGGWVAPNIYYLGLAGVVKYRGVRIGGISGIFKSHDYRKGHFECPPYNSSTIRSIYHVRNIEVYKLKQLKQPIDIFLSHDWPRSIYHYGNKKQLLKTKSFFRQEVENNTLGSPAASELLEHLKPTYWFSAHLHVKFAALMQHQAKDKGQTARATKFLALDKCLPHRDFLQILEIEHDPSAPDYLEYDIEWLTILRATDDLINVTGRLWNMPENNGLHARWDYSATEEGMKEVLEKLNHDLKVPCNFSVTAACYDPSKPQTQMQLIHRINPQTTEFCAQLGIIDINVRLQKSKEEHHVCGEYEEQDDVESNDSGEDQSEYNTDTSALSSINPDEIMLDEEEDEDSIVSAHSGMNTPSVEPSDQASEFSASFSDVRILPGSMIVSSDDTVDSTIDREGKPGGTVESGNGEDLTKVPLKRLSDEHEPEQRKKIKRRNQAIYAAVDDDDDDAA

Compound in the first experiment: C[C@H](C1=CC=C(C=C1)C(=O)NC2=C3C=CNC3=NC=C2)N
In words: log2 fold change, soluble protein after heating vs DMSO (PISA); higher = thermal stabilisation; K562 cells, 10 uM, 30 min; active = over 0.2 and 3.5 SD of the protein, either way, in both replicates (recomputed). Summed up:
(§1)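 Aliquots of K562 cells (2×10^6 cells/mL) treated with 10 μM compound for 30 min were heated for 3 min over 48°C-58°C. After pooling and extraction in PBS with 0.5% NP-40 at 4°C, soluble protein from a 21,000xg, 90 min spin was quantified by TMTpro 16plex LC-MS/MS with channel sums equalised. Thermal stability is expressed against control samples, from duplicates, as a log2 fold change.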
As to DNAJB12 (UniProt Q9NXW2), the log2 fold change is 0.035.
The same measure, in the same setting: with DHFR (UniProt P00374) the figure was 0.239; with DFFB (UniProt O76075), 0.106.
As to EXOC5 (UniProt O00471), the log2 fold change was 0.015.
On the same count and under the same terms, with DCTPP1 (UniProt Q9H773) the figure was -0.177; with DHX40 (UniProt Q8IX18), 0.03.
As for EOGT (UniProt Q5NDL2), the log2 fold change was 0.069.
On the same count and under the same terms, with DHCR7 (UniProt Q9UBM7) the figure was 0.089.
On the same count and under the same terms, with CUTA isoform 2 (UniProt O60888) the figure was -0.001.
Take ERLIN1 (UniProt O75477): the log2 fold change was 0.099.
For the target EXOC1 (UniProt Q9NV70), the log2 fold change is 0.174.
The same measure, in the same setting: then CUX1 isoform 2 (UniProt Q13948), with -0.063; and DNM2 (UniProt P50570), with -0.021; and DHRS7B (UniProt Q6IAN0), with -0.08.
On the same count and under the same terms, with DIP2A (UniProt Q14689) the figure was -0.01.
The same measure, in the same setting: with FAM114A2 (UniProt Q9NRY5) the figure was -0.026; with FAF2 (UniProt Q96CS3), 0.049.
Regarding ECH1 (UniProt Q13011), the log2 fold change was -0.011.
For DDOST (UniProt P39656), the log2 fold change was -0.055.
Still for that read-out and setting: with DCAF6 isoform 3 (UniProt Q58WW2) the figure was -0.054.
Still for that read-out and setting: then DHCR24 (UniProt Q15392), with 0.056; and DNAH11 (UniProt Q96DT5), with 0.695 (active).
The same measure, in the same setting: with DCAF13 (UniProt Q9NV06) the figure was 0.273.
In the case of CYBA (UniProt P13498), the log2 fold change was -0.045.
Same read-out and setting: with FADS1, A0A0A0MR51 the figure was -0.026; with DPP8 (UniProt Q6V1X1), -0.048; with DDB1 (UniProt Q16531), -0.039.
As for CUX1 isoform 3 (UniProt P39880), the log2 fold change is -0.002.
Same read-out and setting: then EHBP1L1 (UniProt Q8N3D4), with 0.012; and EXOC7 (UniProt Q9UPT5), with 0.034.
The same measure, in the same setting: then DHX36 (UniProt Q9H2U1), with 0.2; and DBR1 (UniProt Q9UK59), with -0.014; and ERLIN2 (UniProt O94905), with 0.068.
On the same count and under the same terms, with DAG1 (UniProt Q14118) the figure was 0.032; with EFL1 (UniProt Q7Z2Z2), 0.016.
As for DHRS3 (UniProt O75911), the log2 fold change was 0.069.
Still for that read-out and setting: with FAM160B1 (UniProt Q5W0V3) the figure was -0.003; with EHD2 (UniProt Q9NZN4), -0.008.
On the same count and under the same terms, then DTWD1 (UniProt Q8N5C7), with 0.014; and FAM177A1 isoform 2 (UniProt Q8N128), with -0.063.

Compound in another experiment: C[C@H](Nc1ncnc2nc[nH]c12)c1cc2cccc(Cl)c2c(=O)n1-c1ccccc1 [duvelisib]
The description is as above. Summed up: as §1
DNAJB12 (UniProt Q9NXW2): the log2 fold change is -0.009.
The same measure, in the same setting: with DHFR (UniProt P00374) the figure was 0.604 (active); with DFFB (UniProt O76075), 0.037.
On the same count and under the same terms, then EXOC5 (UniProt O00471), with 0.005.
For DCTPP1 (UniProt Q9H773), the log2 fold change was 0.072.
Still for that read-out and setting: then DHX40 (UniProt Q8IX18), with 0.005; and EOGT (UniProt Q5NDL2), with 0.045; and DHCR7 (UniProt Q9UBM7), with -0.029.
On the same count and under the same terms, with CUTA isoform 2 (UniProt O60888) the figure was 0.01; with ERLIN1 (UniProt O75477), -0.021; with EXOC1 (UniProt Q9NV70), -0.013.
On to CUX1 isoform 2 (UniProt Q13948), for which the log2 fold change was 0.029.
Turning to DNM2 (UniProt P50570), the log2 fold change was 0.05.
Same read-out and setting: then DHRS7B (UniProt Q6IAN0), with 0.097; and DIP2A (UniProt Q14689), with 0.071.
The same measure, in the same setting: then FAM114A2 (UniProt Q9NRY5), with 0.014; and FAF2 (UniProt Q96CS3), with 0.031.
Take ECH1 (UniProt Q13011): the log2 fold change is 0.04.
The same measure, in the same setting: with DDOST (UniProt P39656) the figure was -0.074; with DCAF6 isoform 3 (UniProt Q58WW2), 0.025; with DHCR24 (UniProt Q15392), 0.027.
The same measure, in the same setting: with DNAH11 (UniProt Q96DT5) the figure was 0.073.
The same measure, in the same setting: then DCAF13 (UniProt Q9NV06), with -0.105; and CYBA (UniProt P13498), with 0.05.
Take FADS1, A0A0A0MR51: the log2 fold change was 0.016.
On the same count and under the same terms, with DPP8 (UniProt Q6V1X1) the figure was 0.025.
As for DDB1 (UniProt Q16531), the log2 fold change was 0.02.
On the same count and under the same terms, with CUX1 isoform 3 (UniProt P39880) the figure was 0.064; with EHBP1L1 (UniProt Q8N3D4), 0.139; with EXOC7 (UniProt Q9UPT5), 0.027.
The same measure, in the same setting: then DHX36 (UniProt Q9H2U1), with -0.029.
On the same count and under the same terms, then DBR1 (UniProt Q9UK59), with -0.072.
In the case of ERLIN2 (UniProt O94905), the log2 fold change was -0.032.
Still for that read-out and setting: with DAG1 (UniProt Q14118) the figure was 0.116.
As for EFL1 (UniProt Q7Z2Z2), the log2 fold change is 0.002.
Same read-out and setting: with DHRS3 (UniProt O75911) the figure was 0.027.
With FAM160B1 (UniProt Q5W0V3), the log2 fold change is 0.117.
EHD2 (UniProt Q9NZN4): the log2 fold change is 0.048.
Turning to DTWD1 (UniProt Q8N5C7), the log2 fold change is 0.015.
Same read-out and setting: with FAM177A1 isoform 2 (UniProt Q8N128) the figure was 0.012.
